Test results reported in PubChem BioAssay (NCI).
This is part of a sample that, as a whole, favours compounds with a hit. Of some 79,000 tested, about 15% had one in any assay. Activity calls are given as the source filed them. Rule as the data show it: active = growth inhibition above about 70%; inactive = the rest.

What was measured:
[1] = NCI Yeast Anticancer Drug Screen. Data for the rad50 strain (AID 155);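 also: 0% = growth of vehicle-only cultures of the same strain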; settings: S. cerevisiae rad50 strain growth inhibition, stronger effect = higher value
How it was run: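 Growth of the mutant yeast was measured after compound exposure and referenced to vehicle-treated cultures.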

[2] = NCI Yeast Anticancer Drug Screen. Data for the mec2-1 strain (AID 157); settings: S. cerevisiae mec2-1 strain, stronger effect = higher value
How it was run: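 Using mec2-1 yeast: add compound, measure growth, express inhibition versus vehicle-treated cultures.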

[3] = NCI Yeast Anticancer Drug Screen. Data for the sgs1 mgt1 strain (AID 161);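 also: 0% = growth of cultures given vehicle only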; settings: S. cerevisiae sgs1 mgt1 strain, stronger effect = higher value
How it was run: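 Growth of a repair-deficient yeast mutant was monitored after compound treatment and expressed as inhibition relative to vehicle-treated cultures.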

[4] = NCI Yeast Anticancer Drug Screen. Data for the cln2 rad14 strain (AID 165);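 also: 0% = growth equal to vehicle treated cultures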; settings: S. cerevisiae cln2 rad14 strain, stronger effect = higher value
How it was run: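 Yeast strain cln2 rad14, bearing defects in cell cycle control and DNA repair, serves as the test system; values reflect growth inhibition compared with vehicle.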

[5] = NCI Yeast Anticancer Drug Screen. Data for the bub3 strain (AID 167); settings: S. cerevisiae bub3 mutant strain, stronger effect = higher value
How it was run: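 Whole-cell yeast assay. The mutant strain was incubated with compounds, and growth inhibition was determined by comparison with vehicle-treated cells.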

[6] = NCI Yeast Anticancer Drug Screen. Data for the mlh1 rad18 strain (AID 175); settings: S. cerevisiae mlh1 rad18 strain growth inhibition, stronger effect = higher value
How it was run: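 Steps: expose repair-defective yeast to compound; measure growth; express inhibition against vehicle-treated controls.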

[7] = at 5.0 µM (retest, dose inferred, filed as 0.5)
[8] = at 50.0 µM (retest, dose inferred, filed as 5.0)

Measured: growth inhibition

Clc1ccc2c(NCCCCCCNc3ccnc4cc(Cl)ccc34)ccnc2c1
inactive: [1]; [7] 2% | [1]; at 50.0 µM 65.9% | [2]; [7] -3% | [3]; [7] -10% | [4]; [7] -2% | [5]; [7] -11% | [6]; [7] 12%
active: [1]; [8] 90% | [2]; [8] 98% | [2]; at 50.0 µM 92.4% | [3]; [8] 95% | [3]; at 50.0 µM 87.5% | [4]; [8] 75% | [4]; at 50.0 µM 72.4% | [5]; [8] 92% | [5]; at 50.0 µM 81.1% | [6]; [8] 97% | [6]; at 50.0 µM 95.8%

N#C/C(=C\c1c(Cl)cccc1Cl)c1ccccc1
active: [6]; at 50.0 µM 70.7%
inactive: [1]; [7] 11% | [1]; [8] 37% | [1]; at 50.0 µM 64.3% | [2]; [7] -9% | [2]; [8] 13% | [2]; at 50.0 µM 29.3% | [3]; [7] 12% | [3]; [8] 33% | [3]; at 50.0 µM 42.5% | [4]; [7] 8% | [4]; [8] 35% | [4]; at 50.0 µM 23% | [5]; [7] 21% | [5]; [8] 62% | [5]; at 50.0 µM 45.8% | [6]; [7] -18% | [6]; [8] 55%

CCOC(=S)SCc1nc2ccccc2[nH]1
active: [1]; at 50.0 µM 87% | [2]; [8] 96% | [2]; at 50.0 µM 80.7% | [3]; at 50.0 µM 82.6% | [4]; [8] 83% | [5]; [8] 86% | [5]; at 50.0 µM 76.8% | [6]; [8] 93% | [6]; at 50.0 µM 89.2%
inactive: [1]; [7] 9% | [1]; [8] 51% | [2]; [7] 3% | [3]; [7] 7% | [3]; [8] 15% | [4]; [7] 10% | [4]; at 50.0 µM 69% | [5]; [7] 5% | [6]; [7] 3%

N#CSCCSC#N
active: [1]; [8] 95% | [1]; at 50.0 µM 76% | [2]; [8] 93% | [2]; at 50.0 µM 82.5% | [3]; [8] 91% | [3]; at 50.0 µM 87.2% | [4]; [8] 86% | [5]; [8] 96% | [5]; at 50.0 µM 81.8% | [6]; [8] 95% | [6]; at 50.0 µM 83.7%
inactive: [1]; [7] 5% | [2]; [7] -1% | [3]; [7] 4% | [4]; [7] 6% | [4]; at 50.0 µM 40.3% | [5]; [7] 9% | [6]; [7] 3%

CNC(=O)N1N[C@H](c2ccccc2)[C@@H]1c1ccccc1
inactive: [1]; [7] 25% | [1]; [8] 69% | [1]; at 50.0 µM 30.6% | [2]; [7] 15% | [2]; [8] 50% | [2]; at 50.0 µM 35% | [3]; [7] 21% | [3]; [8] 63% | [3]; at 50.0 µM 47.4% | [4]; [7] 20% | [4]; [8] 32% | [4]; at 50.0 µM 36.9% | [5]; [7] 29% | [5]; at 50.0 µM 46.9% | [6]; [7] 23% | [6]; [8] 60% | [6]; at 50.0 µM -14.1%
active: [5]; [8] 72%

CN(C)CCNc1ccc(O)c2sc3ccccc3c(=O)c12
active: [1]; [8] 82% | [1]; at 50.0 µM 81.8% | [3]; [8] 70% | [6]; [8] 81%
inactive: [1]; [7] 0% | [2]; [7] -6% | [2]; [8] 56% | [2]; at 50.0 µM 42.8% | [3]; [7] -7% | [3]; at 50.0 µM 48.1% | [4]; [7] -7% | [4]; [8] 19% | [4]; at 50.0 µM 30.6% | [5]; [7] -9% | [5]; [8] 3% | [5]; at 50.0 µM 33.4% | [6]; [7] -5% | [6]; at 50.0 µM 51%

COC/C(Br)=C\SC#N (tested in a mixture with another compound)
active: [1]; at 50.0 µM 98.8% | [2]; at 50.0 µM 98.7% | [3]; at 50.0 µM 98.9% | [4]; at 50.0 µM 97.7% | [5]; at 50.0 µM 98.2% | [6]; at 50.0 µM 98.2%
inactive: [1]; [7] 0% | [1]; [8] 34% | [2]; [7] -14% | [2]; [8] 23% | [3]; [7] -2% | [3]; [8] 40% | [4]; [7] -5% | [4]; [8] 61% | [5]; [7] -6% | [5]; [8] 53% | [6]; [7] 16% | [6]; [8] 38%
